The results in this text go back to PubChem BioAssay (NCATS).

Unmarked numbers belong to inactive results. Records with an inconclusive call do not appear. Active and inactive are the calls of the source. Unless noted, calls follow the shape of the dose curve; as a rule, active = well fitted curve in either direction with a large enough effect (not every such curve was filed as active); inconclusive = small, poorly fitted or top-dose-only effect, or another doubt; inactive = flat fitted curve, though single readings scatter. Bounds are passed on as bounds.

Assay [1] is described as follows: AP1 Signaling Pathway (AID 357).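 Also: ME-180 reporter cells stimulated with EGF at its EC50 level; % is scaled to controls: 0 for no effect and ±100 for the full control effect.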 Conditions: ME-180 AP-1-bla reporter, EGF-induced, beta-lactamase ratio, 5 h; at 17.2 µM (top of the series) unless noted. In a few lines: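 Modulation of EGF-driven AP-1 transcription was assessed with a beta-lactamase reporter in ME-180 cells. Compound and EC50 EGF were co-incubated 5 hours at 37 °C before 2.5-hour CCF4 loading at room temperature and dual-emission reading.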

Assay [2] can be described thus: NFAT Signaling Pathway (AID 444).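 Also: carbachol stimulus at about its EC50 of 1 µM final; % is scaled to controls: 0 for no effect and ±100 for the full control effect.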 Conditions: Jurkat NFAT-bla M1, carbachol, beta-lactamase ratio, 5 h; at 17.2 µM (top of the series) unless noted. In short, it runs like this: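 Read-out: CCF4 FRET ratio (460 nm/530 nm) after 1 h RT dye loading, used for %activity and AC50 from titration series. Cells: Jurkat NFAT-β-lactamase/M1 line, treated with compound plus 1 uM carbachol for 5 h, 37 °C.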

Assay [3] can be described thus: Stat Signaling Pathway (AID 446).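 Also: ME-180 cervical cancer cells given 40 pM IL-6 alongside compound; SIE-controlled beta-lactamase reporter measured as 460/530 nm FRET emission ratio; % is scaled to controls: 0 for no effect and ±100 for the full control effect.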 Conditions: ME-180 (cervical carcinoma) SIE beta-lactamase reporter, IL-6 stimulated, 5 h; at 17.2 µM (top of the series) unless noted. In a few lines:
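Normalization used AC90 stimulation (300 pM IL-6) and AC90 inhibition (125 nM pan-JAK inhibitor at 40 pM IL-6). The underlying signal is SIE-driven beta-lactamase in ME-180 cells after 5 h IL-6 exposure with compound.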

Assay [4] addresses Glucocorticoid receptor (Homo sapiens) (UniProt P04150). The assay is described as follows: GR-GFP Redistribution (AID 450;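 active = compounds whose dose series gives a full or clear partial fitted curve of increased nuclear translocation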; also: potency is read from the fitted curve at half-maximal effect).

Sequence of Glucocorticoid receptor (Homo sapiens) (P04150 whole entry, looked up): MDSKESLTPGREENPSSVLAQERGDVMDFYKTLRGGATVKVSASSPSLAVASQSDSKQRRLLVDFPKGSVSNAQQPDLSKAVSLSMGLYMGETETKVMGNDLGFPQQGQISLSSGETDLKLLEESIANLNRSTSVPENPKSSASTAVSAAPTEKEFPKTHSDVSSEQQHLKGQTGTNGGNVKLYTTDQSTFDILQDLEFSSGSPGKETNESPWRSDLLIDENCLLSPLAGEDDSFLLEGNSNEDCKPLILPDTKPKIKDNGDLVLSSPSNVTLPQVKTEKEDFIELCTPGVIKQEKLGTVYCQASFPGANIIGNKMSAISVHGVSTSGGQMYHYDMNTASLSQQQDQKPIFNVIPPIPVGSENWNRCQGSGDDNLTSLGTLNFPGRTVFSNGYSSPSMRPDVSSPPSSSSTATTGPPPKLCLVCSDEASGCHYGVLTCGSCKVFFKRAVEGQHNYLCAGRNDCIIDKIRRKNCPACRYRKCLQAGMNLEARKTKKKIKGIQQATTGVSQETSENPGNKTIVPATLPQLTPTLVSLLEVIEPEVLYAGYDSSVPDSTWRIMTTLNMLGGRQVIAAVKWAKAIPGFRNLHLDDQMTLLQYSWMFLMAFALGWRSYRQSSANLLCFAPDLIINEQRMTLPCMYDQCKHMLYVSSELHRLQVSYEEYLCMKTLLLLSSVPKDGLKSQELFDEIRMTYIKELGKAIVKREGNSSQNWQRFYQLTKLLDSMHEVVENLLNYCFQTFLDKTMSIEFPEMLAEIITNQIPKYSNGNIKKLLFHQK

Regarding `CCOC(=O)c1ccc2nc(NC(NC(C)=O)(C(=O)OC)C(F)(F)F)sc2c1` (stereo not given), the activity change, negative = inhibition in assay [1] was -14%; in assay [2] it was -1.54%. Besides, the activity, negative = inhibition in assay [3] was -10.8%. Moreover, the Potency in assay [4] was over 20.6 µM.

Take `O=C(CN1C(=O)c2ccccc2C1=O)OCN1C(=O)c2ccccc2C1=O`: the activity change, negative = inhibition in assay [1] was 8.86%; in assay [2] it was -11.6%. Also, the activity, negative = inhibition in assay [3] was 6.85%. Moreover, in assay [4], the Potency is over 20.6 µM.

For `Cn1c(N2CCN(c3ccccn3)CC2)nc2c1c(=O)n(Cc1ccccc1Cl)c(=O)n2C`, the values for the activity change, negative = inhibition in assay [1] and in assay [2] were 4.27% and 8.29%, respectively. In addition, the activity, negative = inhibition in assay [3] was -8.44%. In addition, the Potency in assay [4] is over 20.6 µM.

Regarding `CCOC(=O)c1cc(C)n(-c2ccc(OC)c(OC)c2)c1C`, the activity change, negative = inhibition is -17.8% in assay [1] and -1.46% in assay [2]. The activity, negative = inhibition in assay [3] was -14.1%. Also, the Potency in assay [4] is over 20.6 µM.

Regarding `CCN(CC)C(=O)CSC1=C(C#N)C(c2cccs2)C=C(C)N1` (stereo not given), the activity change, negative = inhibition was -28.4% in assay [1] and -9.19% in assay [2]. For the same compound, in assay [3], the activity, negative = inhibition was 6.46%. Moreover, in assay [4], the Potency was over 20.6 µM.

As for `Cn1c(=O)n(CCc2ccccc2)c(=O)c2c1ncn2Cc1ccccc1`, the figures for the activity change, negative = inhibition in assay [1] and in assay [2] were -15.9% and -7.53%, respectively. In assay [3], the activity, negative = inhibition was -18.1%. For the same compound, the Potency in assay [4] is over 20.6 µM.

`Cc1cc(=O)oc(C)c1C(=O)NCC(C)C`: the activity change, negative = inhibition was 0.878% in assay [1] and -1.32% in assay [2]. Moreover, the activity, negative = inhibition in assay [3] is 8.66%. Further, in assay [4], the Potency is over 20.6 µM.

Turning to `C/C(CC1(O)C(=O)N(Cc2ccccc2)c2ccccc21)=N\O` (stereo not given), the activity change, negative = inhibition was 2.48% in assay [1] and 1.97% in assay [2]. Moreover, the activity, negative = inhibition in assay [3] was 3.88%. The Potency in assay [4] is over 20.6 µM.

On to `COC(=O)c1[nH]c(C)c(/C(O)=C2\C(=O)C(=O)N(CCN3CCOCC3)C2c2ccccc2OC)c1C` (stereo not given), for which the figures for the activity change, negative = inhibition in assay [1] and in assay [2] were 3.47% and 17.3%, respectively. For the same compound, the activity, negative = inhibition in assay [3] was -6.01%. For the same compound, in assay [4], the Potency was over 20.6 µM.

For the compound `CCOC(=O)c1c(C)cccc1OCC(N)=O`, the activity change, negative = inhibition is -9.84% in assay [1] and 0.392% in assay [2]. In addition, in assay [3], the activity, negative = inhibition is -2.4%. For the same compound, the Potency in assay [4] is over 20.6 µM.

On to `Cc1ccc(C2/C(=C(\O)c3cnn(-c4ccccc4)c3C)C(=O)C(=O)N2CCN(C)C)o1` (stereo not given), for which the activity change, negative = inhibition in assay [1] was -6.2%; in assay [2] it was -12.1%. For the same compound, in assay [3], the activity, negative = inhibition was 4.22%. For the same compound, the Potency in assay [4] is over 20.6 µM.

For `CSc1sc(C(=O)O)c2c1C(=O)CCC2`, the activity change, negative = inhibition was 12.2% in assay [1] and -0.427% in assay [2]. Also, the activity, negative = inhibition in assay [3] is 3.35%. Moreover, in assay [4], the Potency was over 20.6 µM.

On to `Cc1cc(C)n(CC2CC(=O)N(c3ccc(C)c(Cl)c3)C2=O)n1` (stereo not given), for which the activity change, negative = inhibition in assay [1] is -6.66%; in assay [2] it was 13.9%. In addition, in assay [3], the activity, negative = inhibition is -4.28%. Besides, the Potency in assay [4] is over 20.6 µM.

Take `COc1cccc(/C(O)=C2\C(=O)C(=O)N(c3ccccn3)C2c2ccccc2OC)c1` (stereo not given): the figures for the activity change, negative = inhibition in assay [1] and in assay [2] were -8.01% and 11.4%, respectively. Further, the activity, negative = inhibition in assay [3] was 1.49%. In assay [4], the Potency is over 20.6 µM.

Consider `COc1ccc(/C(O)=C2/C(=O)C(=O)N(CCCN(C)C)C2c2ccc(C)o2)cc1Cl` (stereo not given), for which the activity change, negative = inhibition in assay [1] is 9.2%; in assay [2], -6.18%. Further, the activity, negative = inhibition in assay [3] is 3.77%. In assay [4], the Potency is over 20.6 µM.

As to `COc1ccc(/C(O)=C2/C(=O)C(=O)N(CCCN(C)C)C2c2ccccc2)cc1Cl` (stereo not given), the activity change, negative = inhibition in assay [1] is 8.68%; in assay [2], -3.88%. The activity, negative = inhibition in assay [3] is 12.1%. Further, in assay [4], the Potency is over 20.6 µM.

Regarding `CCn1cc(C(=O)NCC2CCCO2)c(=O)c2cc(F)c(N3CCN(C)CC3)cc21` (stereo not given), the figures for the activity change, negative = inhibition in assay [1] and in assay [2] were -11.4% and -20.1%, respectively. In assay [3], the activity, negative = inhibition was -0.513%. Also, the Potency in assay [4] was over 20.6 µM.

As for `COc1ccc2[nH]c(C)c(C(=O)CN3CCN(C(=O)c4ccco4)CC3)c2c1`, the activity change, negative = inhibition is -11.2% in assay [1] and -1.42% in assay [2]. For the same compound, the activity, negative = inhibition in assay [3] was -3.32%. Besides, the Potency in assay [4] was over 20.6 µM.

As to `Oc1ccc2ccccc2c1C=NC12CN3CCN(CN(C3)C1)C2`, the results for the activity change, negative = inhibition in assay [1] and in assay [2] were 6.89% and -22.1%, respectively. The activity, negative = inhibition in assay [3] is -13.6%. The Potency in assay [4] is over 20.6 µM.

On to `C=C1C2(C(=O)Nc3nccs3)CCC(C2)C1(C)C` (stereo not given), for which the figures for the activity change, negative = inhibition in assay [1] and in assay [2] were -7.92% and 25.1%, respectively. Further, the activity, negative = inhibition in assay [3] was -0.516%. Besides, the Potency in assay [4] was over 20.6 µM.

For the compound `CC(NC(=O)CSc1nnc(COc2ccccc2)o1)c1ccccc1` (stereo not given), the figures for the activity change, negative = inhibition in assay [1] and in assay [2] were -6.03% and -0.274%, respectively. The activity, negative = inhibition in assay [3] was 2.03%. The Potency in assay [4] was over 20.6 µM.

`CC1(C)NC(=O)N(CC(O)COc2ccccc2C(=O)Nc2ccccc2)C1=O` (stereo not given): the activity change, negative = inhibition in assay [1] is -6.46%; in assay [2] it was 9.58%. Moreover, in assay [3], the activity, negative = inhibition is 3.3%. The Potency in assay [4] was over 20.6 µM.

Regarding `CC(=O)N/C(=N/c1nc(C)cc(C)n1)Nc1ccc(NC(C)=O)cc1`, the figures for the activity change, negative = inhibition in assay [1] and in assay [2] were -2.08% and -3.91%, respectively. Also, the activity, negative = inhibition in assay [3] is -1.02%. For the same compound, the Potency in assay [4] was over 20.6 µM.

With `O=C(OCCCN1CCCC1)C1(c2ccccc2)CCCC1`, the activity change, negative = inhibition in assay [1] is 14.4%; in assay [2], -82.8% (active). Moreover, the activity, negative = inhibition in assay [3] is 13.7%. The Potency in assay [4] is over 20.6 µM.

For `COc1ccc(C2/C(=C(/O)c3ccccc3)C(=O)C(=O)N2c2ncccn2)cc1OC` (stereo not given), the activity change, negative = inhibition in assay [1] is -3.2%; in assay [2], -4.09%. Moreover, the activity, negative = inhibition in assay [3] is -0.726%. Moreover, in assay [4], the Potency was over 20.6 µM.
